According to PMC5540273 (PLoS ONE, 2017):

Legend:
Settings in all cases: concentration: 1 μM, replicates: in singlicate; n = 1
HIPK4 = system: HIPK4
HPK1 = system: HPK1
HUNK = system: HUNK
ICK = system: ICK
IGF1R = system: IGF1R
IKK-alpha = system: T1, IKK-alpha
T1 construct: gene CHUK

IKK-beta = system: T2, IKK-beta
T2 construct: gene IKBKB

IKK-epsilon = system: T3, IKK-epsilon
T3 construct: gene IKBKE

INSRR = system: INSRR
INSR = system: INSR
IRAK1 = system: IRAK1
IRAK3 = system: IRAK3
IRAK4 = system: IRAK4
ITK = system: ITK
[1] = system: JAK1(JH1domain-catalytic)
[2] = system: JAK1(JH2domain-pseudokinase)
[3] = system: JAK2(JH1domain-catalytic)
[4] = system: JAK3(JH1domain-catalytic)
JNK1 = system: T4, JNK1
T4 construct: gene MAPK8

JNK2 = system: T5, JNK2
T5 construct: gene MAPK9
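Also: KINOMEscan kinase panel screen.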

SMILES | %Inh (HIPK4) [%] | %Inh (HPK1) [%] | %Inh (HUNK) [%] | %Inh (ICK) [%] | %Inh (IGF1R) [%] | %Inh (IKK-alpha) [%] | %Inh (IKK-beta) [%] | %Inh (IKK-epsilon) [%] | %Inh (INSRR) [%] | %Inh (INSR) [%] | %Inh (IRAK1) [%] | %Inh (IRAK3) [%] | %Inh (IRAK4) [%] | %Inh (ITK) [%] | %Inh [1] [%] | %Inh [2] [%] | %Inh [3] [%] | %Inh [4] [%] | %Inh (JNK1) [%] | %Inh (JNK2) [%]
Cn1cnc2c(N)ncnc21 [SKF-97623] | 0 | 33 | 17 | 0 | 46 | 0 | 0 | 0 | 0 | 0 | 0 | 0 | 0 | 7 | 19 | 0 | 0 | 6 | 1 | 0
FC(F)(F)c1ccccc1-c1cc(-c2c[nH]nc2-c2ccccn2)ccn1 [GW679396] | 0 | 0 | 0 | 3 | 0 | 0 | 0 | 100 | 0 | 0 | 0 | 0 | 0 | 8 | 5 | 0 | 0 | 0 | 30 | 32
COC(=O)c1cccc(NC(=O)NC2CCN(c3ccnc(Nc4ccc(OC)cc4)n3)C2)c1 (centres unmarked) [GSK1379746] | 0 | 41 | 0 | 12 | 1 | 44 | 18 | 29 | 0 | 0 | 35 | 0 | 23 | 13 | 14 | 0 | 2 | 0 | 37 | 0
CCn1c(-c2c(N)noc2C)nc2cnccc21 [SB-737856] | 0 | 41 | 0 | 4 | 0 | 7 | 0 | 0 | 0 | 0 | 15 | 29 | 34 | 16 | 8 | 0 | 11 | 0 | 15 | 23
CNc1cc(-c2ccc3c(N)n[nH]c3c2)nc(N)n1 [GSK2224810] | 14 | 41 | 5 | 12 | 0 | 6 | 0 | 39 | 0 | 19 | 0 | 0 | 0 | 3 | 12 | 35 | 4 | 0 | 0 | 6
Cc1nccc(-c2c(-c3ccc(F)cc3)ncn2CCCN2CCOCC2)n1.Cl [SB-282975] | 50 | 3 | 16 | 39 | 3 | 14 | 12 | 0 | 11 | 3 | 39 | 0 | 30 | 24 | 0 | 17 | 37 | 9 | 13 | 40
O=C(Nc1n[nH]c2nc(-c3ccco3)c(Br)cc12)C1CCN(Cc2ccccc2)C1.O=C(O)[C@H](O)[C@@H](O)C(=O)O (centres unmarked) [SB-742034] | 1 | 0 | 33 | 22 | 0 | 0 | 26 | 19 | 0 | 12 | 0 | 35 | 0 | 13 | 0 | 61 | 23 | 0 | 37 | 0
CS(=O)(=O)CCNCc1nc(-c2ccc3ncnc(Nc4ccc(OCc5ccccc5)c(Cl)c4)c3c2)cs1.Cl [GW582764] | 0 | 44 | 5 | 0 | 4 | 28 | 5 | 0 | 0 | 0 | 28 | 0 | 13 | 44 | 2 | 0 | 10 | 0 | 15 | 0
Fc1ccc(-c2nc[nH]c2-c2ccncc2)cc1 [SB-217360] | 0 | 0 | 55 | 0 | 3 | 9 | 0 | 0 | 0 | 24 | 0 | 0 | 0 | 5 | 0 | 28 | 27 | 0 | 79 | 95.6
CNCc1ccc2nc(NC(=O)c3ccc(C(C)(C)C)cc3)cn2c1 | 5 | 12 | 19 | 27 | 0 | 8 | 6 | 15 | 2 | 9 | 13 | 0 | 0 | 0 | 0 | 17 | 3 | 3 | 18 | 6
Cc1ccc(NC(=O)Nc2ccc(Cl)c(C(F)(F)F)c2)cc1-c1ccc(C(=O)Nc2ccncc2)cc1 [GSK1398470] | 8 | 56 | 9 | 4 | 26 | 0 | 0 | 29 | 5 | 23 | 0 | 9 | 0 | 18 | 5 | 0 | 0 | 0 | 16 | 14
CC(C)c1ccc(O)cc1Nc1ccnc2ccc(C(F)(F)F)cc12 [GW482059] | 10 | 23 | 0 | 0 | 3 | 0 | 0 | 0 | 7 | 0 | 0 | 19 | 0 | 0 | 1 | 0 | 35 | 0 | 3 | 0
COc1ccc2cc(-c3nc(-c4ccccc4C(C)C)[nH]c3-c3ccncc3)ccc2c1 [SB-660566] | 0 | 37 | 0 | 22 | 9 | 19 | 26 | 14 | 1 | 5 | 23 | 0 | 42 | 8 | 11 | 0 | 100 | 0 | 23 | 44
CS(=O)(=O)Cc1ccc(Nc2nccc(-c3c(-c4cccc(NC(=O)C5CCCCC5)c4)nn4ncccc34)n2)cc1 [GSK350559] | 0 | 14 | 7 | 14 | 68 | 0 | 12 | 32 | 20 | 42 | 24 | 3 | 25 | 6 | 0 | 0 | 16 | 43 | 43 | 49
COC(=O)C(Cc1ccccc1)NC(=O)NC1CCN(c2ccnc(Nc3ccc(F)cc3)n2)C1 (centres unmarked) [GSK1379714] | 0 | 51 | 0 | 0 | 8 | 0 | 0 | 34 | 0 | 1 | 33 | 0 | 3 | 4 | 16 | 0 | 59 | 0 | 17 | 1
Cc1ccccc1Cn1ccn2c(=O)cc(N3CCOCC3)nc12 [GSK2269905] | 0 | 32 | 7 | 0 | 2 | 0 | 12 | 0 | 0 | 17 | 0 | 0 | 13 | 20 | 0 | 0 | 0 | 0 | 21 | 20
